Records with an inconclusive call do not appear. Active and inactive are the calls of the source. Rule for the calls, unless noted: active = hit-call score of the fitted dose curve at least 0.9, where 1 is the maximum; inactive = score below 0.9.
Columns and labels:
[1] = ATG_CMV_CIS: Attagene CIS-FACTORIAL HepG2 Assay for human CMV (Internal Marker) (AID 2282928); settings: HepG2 CMV promoter reporter, transcription factor profiling; actives raise or lower the signal;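 note: endpoint acts as a background internal control marker rather than a target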
Procedure, shortened: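 24 h chemical treatment, HepG2 with transient multi-reporter transfection; RNA → oligo(dT) RT → PCR → 6-FAM extension → HpaI digest → CE fluorescence. Bidirectional fit, DMSO negative control.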

[2] = ATG_DR4_LXR_CIS: Attagene CIS-FACTORIAL HepG2 Assay for human Liver X Receptor (LXR), DR4 submotif (AID 2282929); settings: HepG2 Attagene DR4 cis-reporter, mRNA transcription; actives raise or lower the signal
Procedure, shortened: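 Measures endogenous transcription factor activity via a DR4-driven reporter transcript in human HepG2 cells. Compounds incubated 24 h; mRNA quantified by RT-PCR and capillary electrophoresis, analysed as gain or loss of signal versus DMSO.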

[3] = molecular target: Transcription factor E2F1 (Homo sapiens) (UniProt Q01094); assay: ATG_E2F_CIS: Attagene CIS-FACTORIAL HepG2 Assay for human E2F Transcription Factor 1 (AID 2282935); settings: HepG2 Attagene cis-reporter, E2F reporter RNA transcripts; actives raise or lower the signal
Chain of Transcription factor E2F1 (Homo sapiens) (Q01094 whole entry, looked up): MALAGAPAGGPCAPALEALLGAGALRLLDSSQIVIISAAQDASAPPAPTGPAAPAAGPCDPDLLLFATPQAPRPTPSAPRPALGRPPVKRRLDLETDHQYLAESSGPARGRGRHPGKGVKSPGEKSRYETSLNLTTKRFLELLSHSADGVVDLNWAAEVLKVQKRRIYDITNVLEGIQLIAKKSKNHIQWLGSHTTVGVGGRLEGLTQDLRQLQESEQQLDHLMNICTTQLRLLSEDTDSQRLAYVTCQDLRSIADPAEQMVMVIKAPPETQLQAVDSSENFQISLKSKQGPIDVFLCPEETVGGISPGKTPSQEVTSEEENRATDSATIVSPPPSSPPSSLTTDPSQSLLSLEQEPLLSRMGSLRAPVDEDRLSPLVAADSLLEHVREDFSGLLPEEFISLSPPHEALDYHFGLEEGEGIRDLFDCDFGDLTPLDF
Procedure, shortened: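 In this cis-factorial format, endogenous factor activity drives transfected reporters in HepG2; transcripts collected at 24 h are quantified by fluorescence after RT-PCR and capillary separation.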

[4] = ATG_M_19_CIS: Attagene CIS-FACTORIAL HepG2 Assay for M19 Transcription Factor (Internal Marker) (AID 2282939); settings: HepG2 Attagene CIS-FACTORIAL M19 internal marker reporter; actives raise or lower the signal
Procedure, shortened: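 Chemical-treated HepG2 (24 h) with MRTU constructs; reporter transcripts detected by fluorescent RT-PCR fragment analysis on capillary electrophoresis. Internal background marker, DMSO as baseline.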

[5] = molecular target: Hepatocyte nuclear factor 3-beta (Homo sapiens) (UniProt Q9Y261); assay: ATG_FoxA2_CIS: Attagene CIS-FACTORIAL HepG2 Assay for human Forkhead box A2 (FOXA2) (AID 2282942); settings: HepG2 cis-reporter transcription factor activity, 24 h; actives raise or lower the signal
Chain of Hepatocyte nuclear factor 3-beta (Homo sapiens) (Q9Y261 whole entry, looked up): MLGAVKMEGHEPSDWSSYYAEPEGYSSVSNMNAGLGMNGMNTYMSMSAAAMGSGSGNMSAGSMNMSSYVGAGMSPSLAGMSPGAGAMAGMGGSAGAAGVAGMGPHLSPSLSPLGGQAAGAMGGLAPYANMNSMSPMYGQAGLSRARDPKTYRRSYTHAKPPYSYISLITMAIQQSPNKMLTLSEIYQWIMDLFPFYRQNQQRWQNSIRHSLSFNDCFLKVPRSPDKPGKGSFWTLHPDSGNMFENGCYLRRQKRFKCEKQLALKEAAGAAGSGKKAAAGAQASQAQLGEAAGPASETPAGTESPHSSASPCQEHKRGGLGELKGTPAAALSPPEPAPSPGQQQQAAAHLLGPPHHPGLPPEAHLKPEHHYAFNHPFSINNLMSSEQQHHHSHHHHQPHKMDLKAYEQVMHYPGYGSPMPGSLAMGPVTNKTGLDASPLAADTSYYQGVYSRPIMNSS
Procedure, shortened: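 In transiently transfected human HepG2 cells, promoter-driven reporter mRNA levels after 24 h chemical exposure are determined via RT-PCR with capillary electrophoresis. DMSO serves as baseline for bidirectional fitting.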

[6] = molecular target: Hypoxia-inducible factor 1-alpha (Homo sapiens) (UniProt Q16665); assay: ATG_HIF1a_CIS: Attagene CIS-FACTORIAL HepG2 Assay for human Hypoxia Inducible Factor 1 (HIF1A) (AID 2282951); settings: HepG2 Attagene cis-factorial HIF1a reporter transcription; actives raise or lower the signal
Chain of Hypoxia-inducible factor 1-alpha (Homo sapiens) (Q16665 whole entry, looked up): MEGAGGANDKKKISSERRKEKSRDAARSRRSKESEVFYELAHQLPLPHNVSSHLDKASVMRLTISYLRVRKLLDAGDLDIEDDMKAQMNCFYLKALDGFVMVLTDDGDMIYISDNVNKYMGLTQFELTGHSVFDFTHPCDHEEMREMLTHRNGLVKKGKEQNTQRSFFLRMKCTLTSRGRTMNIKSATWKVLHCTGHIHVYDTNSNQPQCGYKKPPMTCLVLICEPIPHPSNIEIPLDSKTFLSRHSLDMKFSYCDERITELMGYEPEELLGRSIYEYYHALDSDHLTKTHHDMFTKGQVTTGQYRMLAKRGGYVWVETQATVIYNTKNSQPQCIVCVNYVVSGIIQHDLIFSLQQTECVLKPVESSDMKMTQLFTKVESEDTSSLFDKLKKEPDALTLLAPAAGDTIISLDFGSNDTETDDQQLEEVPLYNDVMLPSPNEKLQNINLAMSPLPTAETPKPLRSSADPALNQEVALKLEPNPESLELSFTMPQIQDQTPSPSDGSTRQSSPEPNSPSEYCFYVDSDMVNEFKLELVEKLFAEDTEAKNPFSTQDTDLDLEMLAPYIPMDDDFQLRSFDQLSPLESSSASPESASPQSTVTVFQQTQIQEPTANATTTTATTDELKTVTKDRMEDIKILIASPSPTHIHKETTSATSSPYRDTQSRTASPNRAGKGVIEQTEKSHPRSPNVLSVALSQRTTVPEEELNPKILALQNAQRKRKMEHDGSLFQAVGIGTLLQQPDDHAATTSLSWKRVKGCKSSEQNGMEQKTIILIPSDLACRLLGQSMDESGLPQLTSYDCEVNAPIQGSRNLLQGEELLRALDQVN
Procedure, shortened: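 In this multiplexed cell assay, HepG2 cells bearing transfected cis reporters are dosed for 24 h and reporter mRNA is read by RT-PCR plus capillary electrophoresis; signal increases and decreases are both scored against DMSO.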

[7] = molecular target: Hepatocyte nuclear factor 6 (Homo sapiens) (UniProt Q9UBC0); assay: ATG_HNF6_CIS: Attagene CIS-FACTORIAL HepG2 Assay for human Hepatocyte Nuclear Factor 6 (HNF6) (AID 2282952); settings: HepG2 Attagene cis-factorial HNF6 reporter transcription; actives raise or lower the signal
Chain of Hepatocyte nuclear factor 6 (Homo sapiens) (Q9UBC0 whole entry, looked up): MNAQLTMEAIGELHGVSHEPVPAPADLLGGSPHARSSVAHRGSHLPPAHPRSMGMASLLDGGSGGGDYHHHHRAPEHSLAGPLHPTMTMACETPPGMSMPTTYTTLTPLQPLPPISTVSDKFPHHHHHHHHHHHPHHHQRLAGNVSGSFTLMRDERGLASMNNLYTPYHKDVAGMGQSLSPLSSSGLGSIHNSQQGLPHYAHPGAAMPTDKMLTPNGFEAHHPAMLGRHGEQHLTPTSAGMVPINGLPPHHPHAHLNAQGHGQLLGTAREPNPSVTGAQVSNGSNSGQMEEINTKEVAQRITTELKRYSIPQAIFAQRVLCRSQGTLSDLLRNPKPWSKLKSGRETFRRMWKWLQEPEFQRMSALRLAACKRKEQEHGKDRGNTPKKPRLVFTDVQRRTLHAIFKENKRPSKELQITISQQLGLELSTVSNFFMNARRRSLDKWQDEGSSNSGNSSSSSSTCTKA
Procedure, shortened: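 Endogenous transcription factor activity in human HepG2 liver cells was captured through cis-regulated reporter constructs. After 24 h treatment, reporter mRNA was measured by RT-PCR with capillary electrophoresis, and activity was fitted in both directions relative to DMSO.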

[8] = molecular target: Heat shock factor protein 1 (Homo sapiens) (UniProt Q00613); assay: ATG_HSE_CIS: Attagene CIS-FACTORIAL HepG2 Assay for human Heat Shock Transcription Factor 1 (HSE) (AID 2282953); settings: HepG2 HSE cis-reporter, Attagene RNA transcription; actives raise or lower the signal
Chain of Heat shock factor protein 1 (Homo sapiens) (Q00613 whole entry, looked up): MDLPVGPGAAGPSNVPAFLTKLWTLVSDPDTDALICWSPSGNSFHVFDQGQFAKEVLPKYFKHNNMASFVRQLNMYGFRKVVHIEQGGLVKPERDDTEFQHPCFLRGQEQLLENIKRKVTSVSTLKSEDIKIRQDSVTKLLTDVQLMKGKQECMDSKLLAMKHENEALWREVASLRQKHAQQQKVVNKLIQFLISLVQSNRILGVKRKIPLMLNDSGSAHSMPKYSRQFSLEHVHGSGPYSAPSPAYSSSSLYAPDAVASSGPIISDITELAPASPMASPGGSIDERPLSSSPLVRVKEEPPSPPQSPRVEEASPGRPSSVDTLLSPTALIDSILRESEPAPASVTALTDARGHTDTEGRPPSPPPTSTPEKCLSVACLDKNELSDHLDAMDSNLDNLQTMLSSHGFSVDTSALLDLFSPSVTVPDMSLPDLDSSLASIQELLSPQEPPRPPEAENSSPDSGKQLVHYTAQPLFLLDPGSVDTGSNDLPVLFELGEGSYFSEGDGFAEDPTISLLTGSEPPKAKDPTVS
Procedure, shortened: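 Liver-derived HepG2 cells carry transiently introduced multiple reporter units governed by cis promoters. Reporter RNA measured 24 h post-dose through reverse transcription, PCR amplification, fluorescent labelling and capillary electrophoresis, normalised to DMSO.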

[9] = ATG_RORE_CIS: Attagene CIS-FACTORIAL HepG2 Assay for human RAR-related Orphan Receptor Element (RORE) (AID 2282959); settings: HepG2 Attagene cis-factorial RORE reporter, mRNA; actives raise or lower the signal
Procedure, shortened: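 Fluorescence intensity of reporter-specific cDNA fragments, separated by capillary electrophoresis, gives the signal. Source: HepG2 liver cells transiently transfected with cis-element reporters and exposed 24 h; DMSO-normalized bidirectional fit.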

[10] = ATG_Sox_CIS: Attagene CIS-FACTORIAL HepG2 Assay for human SRY-box transcription factor (SOX) (AID 2282960); settings: HepG2 Attagene cis-factorial SOX reporter, mRNA; actives raise or lower the signal
Procedure, shortened: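 After 24 h of chemical treatment, transfected HepG2 reporter cells are lysed for total RNA. Transcript levels come from RT-PCR with labelled primer extension and capillary electrophoresis, analysed bidirectionally versus DMSO.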

[11] = ATG_TA_CIS: Attagene CIS-FACTORIAL HepG2 Assay for human TA Basal Promoter (AID 2282964); settings: HepG2 Attagene CIS-factorial TA basal promoter reporter; actives raise or lower the signal
Procedure, shortened: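 Background internal-marker endpoint from a 52-component HepG2 cis-reporter panel. Cells treated 24 h; reporter transcripts quantified via RT-PCR and CE fluorescence against DMSO baseline.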

[12] = ATG_TGFb_CIS: Attagene CIS-FACTORIAL HepG2 Assay for human Transforming Growth Factor (TGF) (AID 2282967); settings: HepG2 Attagene CIS TGFb reporter, mRNA transcription; actives raise or lower the signal
Procedure, shortened: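 Liver HepG2 line, cis-factorial reporter panel, 24 h dosing. Quantitation: RT-PCR products labeled with 6-FAM, cut with HpaI, resolved by capillary electrophoresis; DMSO-referenced bidirectional analysis.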

[13] = ATG_VDRE_CIS: Attagene CIS-FACTORIAL HepG2 Assay for human Vitamin D Receptor Element (VDRE) (AID 2282968); settings: HepG2 VDRE cis-reporter transcription, actives raise or lower the signal
Procedure, shortened: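 Transfected HepG2 reporter cells, chemical treatment 24 h. RNA isolated, cDNA amplified with reporter-specific primers, products analysed by capillary electrophoresis. Endpoint fitted in both directions versus DMSO.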

[14] = ATG_NFI_CIS: Attagene CIS-FACTORIAL HepG2 Assay for human Nuclear Factor I (NFI) (AID 2282989); settings: HepG2 cis-regulatory reporter, NFI response element transcription; actives raise or lower the signal
Procedure, shortened: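 Transfected HepG2 liver cells, exposed 24 h, supplied total RNA for oligo(dT) reverse transcription and reporter-specific PCR. Labelled, HpaI-cut fragments were sized by capillary electrophoresis; DMSO set the baseline for bidirectional fitting.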

[15] = molecular target: Myc proto-oncogene protein (Homo sapiens) (UniProt P01106); assay: ATG_Myc_CIS: Attagene CIS-FACTORIAL HepG2 Assay for human Myelocytomatosis (Myc) Proto-Oncogene Transcription Factor (AID 2282990); settings: HepG2, Attagene cis-reporter transcription factor activity; actives raise or lower the signal
Chain of Myc proto-oncogene protein (Homo sapiens) (P01106 whole entry, looked up): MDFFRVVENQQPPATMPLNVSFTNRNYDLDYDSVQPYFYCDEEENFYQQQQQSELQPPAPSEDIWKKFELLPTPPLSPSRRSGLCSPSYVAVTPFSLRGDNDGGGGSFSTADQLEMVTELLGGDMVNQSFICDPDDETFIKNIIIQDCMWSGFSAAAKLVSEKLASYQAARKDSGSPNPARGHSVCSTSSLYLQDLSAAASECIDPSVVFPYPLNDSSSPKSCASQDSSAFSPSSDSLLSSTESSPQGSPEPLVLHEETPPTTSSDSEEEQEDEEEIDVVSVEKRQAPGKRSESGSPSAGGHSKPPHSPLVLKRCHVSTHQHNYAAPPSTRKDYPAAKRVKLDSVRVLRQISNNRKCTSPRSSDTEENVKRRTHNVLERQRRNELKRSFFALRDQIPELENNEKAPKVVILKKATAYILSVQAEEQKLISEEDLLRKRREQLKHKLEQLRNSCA
Procedure, shortened: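 DMSO-normalised, bidirectionally fitted reporter mRNA signal. HepG2 cells transfected with cis reporter constructs, treated 24 h; transcripts detected by RT-PCR, 6-FAM primer extension and CE.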

[16] = ATG_NRF2_ARE_CIS: Attagene CIS-FACTORIAL HepG2 Assay for human Nuclear Factor Erythroid 2 Related Factor 2 (NFR2) response to Antioxidant Response Elements (ARE) (AID 2282992); settings: HepG2 Attagene ARE/NRF2 reporter, transcription factor activity; actives raise or lower the signal;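 for AC50: reporter mRNA level measured by RT-PCR and capillary electrophoresis fluorescence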
Procedure, shortened: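 Endogenous transcription factor activity in human liver HepG2 cells is tracked via a cis-element-driven reporter within a multiplexed set. mRNA induction is read by RT-PCR and capillary electrophoresis after 24 h, with DMSO as baseline.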

[17] = molecular target: Cellular tumor antigen p53 (Homo sapiens) (UniProt P04637); assay: ATG_p53_CIS: Attagene CIS-FACTORIAL HepG2 Assay for human p53 Transcription Factor (AID 2282994); settings: HepG2 p53 cis-element reporter, Attagene mRNA; actives raise or lower the signal
Chain of Cellular tumor antigen p53 (Homo sapiens) (P04637 whole entry, looked up, the tested form may be a part): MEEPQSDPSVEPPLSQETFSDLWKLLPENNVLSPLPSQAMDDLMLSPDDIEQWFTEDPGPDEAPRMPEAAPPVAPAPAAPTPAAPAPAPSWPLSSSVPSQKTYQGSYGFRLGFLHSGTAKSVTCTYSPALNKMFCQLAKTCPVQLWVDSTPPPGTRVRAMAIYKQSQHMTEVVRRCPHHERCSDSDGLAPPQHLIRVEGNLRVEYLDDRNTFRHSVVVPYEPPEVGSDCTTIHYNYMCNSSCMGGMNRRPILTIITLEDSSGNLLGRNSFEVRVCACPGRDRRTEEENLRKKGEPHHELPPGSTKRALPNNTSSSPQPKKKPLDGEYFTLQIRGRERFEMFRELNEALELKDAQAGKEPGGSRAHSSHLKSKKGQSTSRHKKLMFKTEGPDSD
Procedure, shortened: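 Steps: transfect HepG2 with multiplexed cis reporter constructs; dose chemicals 24 h; extract RNA, reverse-transcribe, PCR-amplify reporter sequences; FAM-label, HpaI-digest, resolve fragments by CE. Activity fitted both directions relative to DMSO.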

[18] = molecular target: Nuclear receptor subfamily 1 group I member 2 (Homo sapiens) (UniProt O75469); assay: ATG_PXR_TRANS: Attagene TRANS-FACTORIAL HepG2 Assay for human Pregnane X Receptor (PXR) (AID 2283008; active = hit-call score of the fitted dose curve at least 0.9, where 1 is the maximum)
Chain of Nuclear receptor subfamily 1 group I member 2 (Homo sapiens) (O75469 whole entry, looked up, the tested form may be a part): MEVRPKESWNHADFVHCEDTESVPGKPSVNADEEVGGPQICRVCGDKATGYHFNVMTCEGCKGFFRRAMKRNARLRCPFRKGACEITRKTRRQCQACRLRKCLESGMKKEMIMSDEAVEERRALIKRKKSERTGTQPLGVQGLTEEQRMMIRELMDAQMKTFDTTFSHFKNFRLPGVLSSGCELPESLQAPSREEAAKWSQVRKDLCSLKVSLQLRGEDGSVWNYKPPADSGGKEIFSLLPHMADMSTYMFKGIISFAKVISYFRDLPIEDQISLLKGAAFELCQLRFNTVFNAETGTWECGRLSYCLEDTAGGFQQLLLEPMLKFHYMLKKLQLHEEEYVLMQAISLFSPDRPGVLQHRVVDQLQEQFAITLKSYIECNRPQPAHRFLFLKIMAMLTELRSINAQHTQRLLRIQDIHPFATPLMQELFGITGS
Procedure, shortened: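 HepG2 transfected (FuGene 6) with GAL4-UAS reporter units + PXR-Gal4 chimera; dosed 24 h. Total RNA → oligo(dT) RT → PCR → 6-FAM primer extension → HpaI cut → CE. Gain-of-signal vs DMSO.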

[19] = ATG_M_06_TRANS: Attagene TRANS-FACTORIAL HepG2 Assay for M06 Transcription Factor (Internal Marker) (AID 2282983; active = hit-call score of the fitted dose curve at least 0.9, where 1 is the maximum); settings: HepG2 Attagene TRANS M06 internal marker reporter
Procedure, shortened: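 Human liver HepG2 cells bearing transiently transfected chimeric NR-GAL4 reporter units were treated with chemicals for 24 h. Total RNA was reverse-transcribed, reporter sequences amplified and labelled, then quantified by capillary electrophoresis. Activity was fitted upward relative to DMSO.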

[20] = ATG_ISRE_CIS: Attagene CIS-FACTORIAL HepG2 Assay for human Interferon Regulatory Factor 1 (IRF1) binding to an Interferon-Stimulated Response Element (ISRE) (AID 2282948); settings: HepG2 ISRE cis-reporter (Attagene), mRNA transcription readout; actives raise or lower the signal
Procedure, shortened: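 Multiplexed mRNA reporter readout in human liver HepG2 cells: cis-element-driven reporters transfected, compound added for 24 h, transcripts amplified, fluorescently labelled and sized by capillary electrophoresis; curve fitting bidirectional against DMSO.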

Measured: AC50

CN(C)c1ccc(C(c2ccccc2)c2ccc(N(C)C)cc2)cc1
active: [13] 7.62 µM | [16] 68.1 µM | [18] 2.06 µM
inactive: [1] | [2] | [3] | [4] | [5] | [6] | [7] | [8] | [9] | [10] | [11] | [12] | [14] | [15] | [17]

[O-][n+]1ccc(Cl)cc1
inactive: [1] | [2] | [4] | [5] | [6] | [7] | [8] | [9] | [10] | [11] | [12] | [13] | [19] | [14] | [15] | [16] | [17] | [18]

CCCCCCC1CCCC(=O)O1 (configuration not stated)
inactive: [1] | [2] | [4] | [5] | [6] | [7] | [8] | [12] | [13] | [19] | [14] | [15] | [17] | [18]
active: [9] 19.8 µM | [16] 139 µM

CC/C=C\CCO
inactive: [1] | [2] | [3] | [5] | [20] | [6] | [7] | [8] | [9] | [11] | [12] | [13] | [19] | [14] | [15] | [16] | [17]

CCC(C)(CCC(C)C)C(=O)O (configuration not stated)
inactive: [1] | [2] | [4] | [5] | [6] | [7] | [9] | [10] | [11] | [12] | [13] | [19] | [14] | [15] | [16] | [18]

OCCN(CCO)c1cccc(Cl)c1
active: [16] 175 µM
inactive: [1] | [2] | [3] | [4] | [5] | [6] | [7] | [8] | [9] | [10] | [11] | [12] | [13] | [19] | [14] | [15] | [17] | [18]

Cc1cccnc1
inactive: [1] | [2] | [3] | [4] | [5] | [6] | [7] | [9] | [10] | [11] | [12] | [13] | [14] | [15] | [16] | [18]
active: [20] 164 µM | [8] 100 µM

CCCC[N+]1(C)CCCC1
inactive: [1] | [2] | [3] | [4] | [5] | [6] | [7] | [8] | [9] | [12] | [19] | [14] | [15] | [16] | [17]

Reference: PubChem BioAssay (EPA / NIEHS)
